An excerpt weighted towards active compounds, which were near 1.5% of everything screened.
Polio RdRp inh: poliovirus RNA polymerase inhibition. poliovirus polymerase elongation, fluorescence polarization; active compounds read low. % elongation, % (compound at 16.7 µg/mL). 150,000 compounds, 0.66% hits. AID 588519; in the data active = % elongation below about 90%
AID504770: E. coli YBA685 growth inhibition, screen for V. cholerae RctB inhibitors | E. coli YBA685 rctB-dependent plasmid, OD600 growth, 3 h; active compounds read low | z-score (concentration not given with the values) | 130,000 compounds, 0.27% hits | AID 504770; in the data active = z-score below about -2, passing the limit was not always enough
Mtb MenB inh: inhibitors of Mycobacterium tuberculosis MenB enzyme. P9WNP5. MenB enzyme assay, absorbance read-out. inhibition, % (concentration not given with the values). 100,000 compounds, 0.43% hits. AID 540299; in the data active = inhibition above about 21%, passing the limit was not always enough
Mtb MbtI inh: inhibitors of Mycobacterium tuberculosis siderophore enzyme MbtI | purified MbtI enzyme, fluorescence intensity read-out | 100,000 compounds, 0.89% hits | P9WFX0 | inhibition, % (concentration not given with the values) | AID 493033; in the data active = inhibition mostly above about 56%, no sharp cut-off; inactive = mostly below about 77%
Target sequence (P9WFX0 whole entry, looked up): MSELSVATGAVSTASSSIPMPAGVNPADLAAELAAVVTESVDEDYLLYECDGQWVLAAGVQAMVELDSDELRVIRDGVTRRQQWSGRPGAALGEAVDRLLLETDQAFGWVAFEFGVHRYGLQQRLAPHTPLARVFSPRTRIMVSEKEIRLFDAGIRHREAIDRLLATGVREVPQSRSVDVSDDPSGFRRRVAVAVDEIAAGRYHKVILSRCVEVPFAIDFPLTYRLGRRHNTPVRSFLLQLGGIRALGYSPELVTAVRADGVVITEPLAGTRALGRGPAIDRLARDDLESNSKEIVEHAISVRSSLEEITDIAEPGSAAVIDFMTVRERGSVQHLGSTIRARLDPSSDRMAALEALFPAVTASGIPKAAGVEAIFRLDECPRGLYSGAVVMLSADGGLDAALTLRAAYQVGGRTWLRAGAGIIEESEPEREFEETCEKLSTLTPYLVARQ
A number is an active result; – = inactive; · = no result given; ! = a repeat was not active.

SMILES	Polio RdRp inh	AID504770	Mtb MenB inh	Mtb MbtI inh
CCNC(=S)Nc1ccccc1	–	–	–	–
CC1CC(C)CN(CCCNC(=O)c2cc3c(=O)[nH]c4ccccc4c3s2)C1 (configuration not stated)	–	–	–	–
CC1Sc2ccc(C(=O)Oc3ccc4c(c3)OCO4)cc2NC1=O (configuration not stated)	–	–	–	–
c1cnc2c(c1)NC1(CCCCC1)N2	–	–	–	–
O=C(CSc1cccc[n+]1[O-])c1cccs1	–	–	·	97.7
CC(C)CCn1c(=O)c2ccccc2n2c(COC(=O)C3CC=CCC3)nnc12 (configuration not stated)	–	–	–	–
Cc1cccc(NC2=NCC(=O)N2Cc2ccccc2)c1	87	–	–	–
COc1ccc(C(=O)n2c3c(c(=O)n2-c2ccccc2)Cc2ccc(OC)cc2O3)cc1	–	–	54	–
S=c1[nH]c2ccccc2n1CCOc1ccccc1	–	–	–	95
Cc1ccc(NC(=O)Nc2cn(C)c(=O)c3ccccc23)c(Cl)c1	80	·	·	·
Cn1c(-c2c(N)n(Cc3ccccc3)c3nc(C#N)c(C#N)nc23)nc2ccccc21	–	–	–	–
Cc1ccc(NC(=O)C23CCC(C2)C(C)(C)C3=O)c(C)c1 (configuration not stated)	–	–	–	–
COC1OC2COC(C2O)C1O (configuration not stated)	–	–	–	·
CC1(C)CC2CC(C)(CN2CC(O)COCc2ccc(Cl)cc2)C1 (configuration not stated)	–	–	–	–
COc1ccc(N2CC(NC(=O)/C=C\c3ccc4c(c3)OCO4)CC2=O)cc1OC (configuration not stated)	–	·	·	·
O=C(NCc1ccc(S(=O)(=O)NCCN2CCCC2)s1)c1ccc(Cl)cc1	–	–	–	–
COc1ccc(Oc2ccc3[nH]c4c(c3c2)CCCC4=O)cc1	·	–	·	·
O=C(Nc1cccc(C(F)(F)F)c1)C(NCCN1CCOCC1)c1ccccc1 (configuration not stated)	–	–	–	–
C=C(C)CN(CC)c1nc(N)c2c(N)nc3c(c2c1C#N)CC(=O)N3C12CC3CC(CC(C3)C1)C2	–	–	–	–
C/C(O)=C(\C#N)P(C)(=O)OC(C)C (configuration not stated)	–	–	41	–
Nc1c(-c2ccccc2)nc2sccn12	–	–	81	88
O=c1oc2c3c(ccc2c2ccccc12)OCN(Cc1cccc(Cl)c1)C3	85	·	·	·
CN(C)C(=O)CN1CCNCC1	–	–	–	–
CCS(=O)(=O)c1nnnn1-c1ccccc1	–	–	41.6	–
CC(C)(C)c1cc(SCCC#N)cc(C(C)(C)C)c1O	–	-2.2	–	–
SMILES	Polio RdRp inh	AID504770	Mtb MenB inh	Mtb MbtI inh
CN1C(=O)C(C(=O)NC(C)(C)C)C2CC1(C)Oc1ccccc12 (configuration not stated)	–	–	–	–
CCc1c(CN2CCCCC2)csc1C	–	–	–	–
COc1ccccc1NC(=O)Nc1nc(CC(=O)NCc2cccs2)cs1	–	–	–	–
CCN(CC)c1ncnc2sc(C)c(C)c12	–	–	·	–
CC(C)NCC(O)COc1cccc2ccccc12 (configuration not stated)	100!	–	–	–
O=C(O)c1cc2ccccc2nc1Cl	76	–	–	–
Cc1cc(-c2ccc(C)c(S(=O)(=O)Nc3cccc(C(F)(F)F)c3)c2)on1	–	–	–	–
CCN(C(=O)Nc1cccc(Cl)c1)c1ccccc1	–	–	–	–
C/C(=N\NC(=O)CSc1nnc(-c2ccccc2)n1-c1ccccc1)c1cccs1	–	–	–	–
c1ccc(CCc2nn3c(COc4ccccc4)nnc3s2)cc1	–	–	–	76
CCOc1ccccc1NC(=O)C1CCCN(S(=O)(=O)c2c(C)[nH]c(=O)[nH]c2=O)C1 (configuration not stated)	–	·	·	·
O=C1CSC(=S)N1Nc1ccccc1	–	–	–	76
CC(C)Nc1nn(CN2CCN(C(=O)c3ccccc3)CC2)c(=S)s1	–	–	–	76.8
COc1cccc(NC(=O)Cn2sc3ccccc3c2=O)c1	–	-2.5	–	–
C1COCCNCCOCCN1	88	–	–	–
CC1CC(C)CN(CCC(=O)Nc2ccccc2F)C1 (configuration not stated)	–	–	–	–
CCOC(=O)c1sc(N)c(C(=O)OCC)c1C	79	–	–	·
CC1CCCC(C)N1C(=O)COC(=O)C1CCCCC1 (configuration not stated)	–	–	–	–
Cc1noc(C)c1CSc1ccccc1C(=O)NC(C)c1ccc(-n2ccnc2)cc1 (configuration not stated)	–	–	–	99.2
COC(=O)c1c(NC(=O)CCCOc2cccc(C)c2)sc2c1CCC2	–	·	·	·
O=C(Oc1ccccc1-c1nnco1)c1ccc(C(F)(F)F)cc1	–	–	–	–
O=C(CCCSc1cccc[n+]1[O-])c1ccc(F)cc1	–	–	–	99
Cc1cccc(C)c1OCc1nc2c3cnn(-c4ccccc4F)c3ncn2n1	75.0	·	·	·
COc1cccc(OC(=O)CSc2nnc(-c3ccc4c(c3)OCO4)o2)c1	87	·	·	·
Nc1ccc(N2CCCC2)cc1	–	–	–	–
SMILES	Polio RdRp inh	AID504770	Mtb MenB inh	Mtb MbtI inh
O=C(O)C(C(=O)/C=C/c1ccccc1)=C1SCS1	–	–	–	88.8
O=C(CC(c1cccs1)N1Cc2ccccc2C1=O)NCCN1CCOCC1 (configuration not stated)	–	-2.2	–	–
CC(NC(=O)CSc1ccccc1Cl)C1CC2CCC1C2 (configuration not stated)	–	–	·	–
Brc1ccc(CNc2ccc3cn[nH]c3c2)s1	58	–	–	–
Cc1ccccc1Nc1cc2ccccc2c(=O)[nH]1	·	-3.95	·	–
O=C1c2ccccc2C(=O)N1CCCc1nn2c(-c3cccnc3)nnc2s1	–	–	–	64
Cc1nc(Cc2nnc(SCc3cn4cccc(C)c4n3)o2)cs1	–	–	–	–
COC(=O)c1cc2nc(-c3ccc(F)cc3)cc(C(F)(F)F)n2n1	87	–	–	·
O=C(OCn1nnc2ccccc2c1=O)C1COc2ccccc2O1 (configuration not stated)	–	–	–	58.3
N#CC(C#N)=NNc1ccccc1	–	-3.65	–	–
Cc1nc(CSc2nncs2)cs1	83.0	–	–	80.0
CC(C)NS(=O)(=O)c1ccc2nc(NC(=O)c3cccnc3)sc2c1	–	–	–	–
C=Cc1ccc2c(c1)N(C)C(=C)S2	–	–	·	62
CC1=CC(=O)C(CCCC2=CC(=O)C=CC2=O)=CC1=O	–	–	–	100.3
O=c1[nH]c(CN2CCOCC2)nc2ccccc12	70.0	–	–	–
C=CCN(C(=O)c1cc2ccccc2o1)C1(C(=O)Nc2ccc(F)cc2)CCN(C(C)=O)CC1	–	–	–	–
CCN1CCN(CCC(=O)Nc2ccc(C)cc2)CC1	–	–	37	–
O=C(O)CCN1C(=O)/C(=C/c2ccccn2)SC1=S	–	–	–	74.5
COc1ccc(-c2nn(C)c3sc(C(=O)NCCN(C)C)cc23)cc1OC	60	·	·	·
O=c1cc(NCCc2ccccc2)c2ccccc2o1	–	–	33	–

Source: PubChem BioAssay (ICCB-Longwood Screening Facility, Harvard Medical School)
